65 molecules from PubChem BioAssay AID540276 (National Center for Advancing Translational Sciences (NCATS), 2011) can be followed below.

Screen size: about 300,000 compounds; about 5,400 (1.8%) were called active. Entries that show only a call come without a potency. Roughly 28% stayed inconclusive and do not appear here. Calls come from the whole dose curve; tested in HEK293 cells. The sample as a whole holds a higher share of actives than the screen did.
Potency is the fitted concentration of half-maximal effect.

A short description of the experiment: qHTS for inhibitors of binding or entry into cells for Marburg Virus. Particulars: Marburg virus pseudotyped entry inhibition, cell reporter; series mostly up to 37.8 µM.
Regarding `Cc1ccc2nc(SCC(=O)NC3CCCC3)[nH]c2c1`, the Potency result was “inactive”.

For the molecule `Cc1ccc(CCC(=O)Nc2ncc(Cc3cc(Cl)ccc3Cl)s2)o1`, the Potency was 0.651 µM (active).

As to `O=C(CN1CCc2ccccc2C1)Nc1cccc(S(=O)(=O)N2CCOCC2)c1`, the Potency result is “inactive”.

Regarding `Cc1ccc(-c2csc(NC(=O)Cc3cccs3)n2)cc1C`, the Potency result is “inactive”.

As to `Cn1c(=O)[nH]c2c(c(C(=O)O)nn2C)c1=O`, the Potency entry is “inactive”.

As for `CC1CCCN(CCOCCOc2ccccc2-c2ccccc2)C1` (stereo not given), the Potency is 11.2 µM (active).

For the molecule `CCC(=O)Nc1cccc(NC(=O)CSc2nnc(-c3ccc(NS(C)(=O)=O)cc3)n2C)c1`, the Potency entry is “inactive”.

Regarding `COc1ccc(C(=O)Nc2ccnn2C2CCN(Cc3ccncc3)CC2)cc1`, the Potency result is “inactive”.

Turning to `N#CC1=C(SCc2ccccc2)NC(=O)C(C#N)C12CCCC2` (stereo not given), the Potency result was “inactive”.

Consider `CC(C)NC(=O)c1ccc(Cl)cc1Cl`, for which the Potency entry was “inactive”.

For the molecule `NC(=O)Nc1cccc(C(F)(F)F)c1`, the Potency result is “inactive”.

On to `O=C(COC(=O)c1ccc([N+](=O)[O-])cc1Cl)NC(=O)c1ccccc1`, for which the Potency result was “inactive”.

On to `COc1ccc(-c2csc(NC(=O)c3ccc(N4C(=O)CCC4=O)cc3)n2)cc1OC`, for which the Potency result was “inactive”.

On to `CCOc1ccc(NC(=O)CSc2c3c(nc4ccccc24)CCCC3)cc1`, for which the Potency entry was “inactive”.

On to `COc1ccc(-c2csc(NC(=O)COC(=O)Cc3ccc(Cl)cc3Cl)n2)cc1`, for which the Potency result is “inactive”.

As to `COc1cc(CN2CC(C)CC(C)C2)cc([N+](=O)[O-])c1O` (stereo not given), the Potency entry was “inactive”.

On to `CCN(CC)CCCC(C)n1c2nc(=O)[nH]c(=O)c-2nc2cc(Cl)ccc21` (stereo not given), for which the Potency is 5.62 µM (active).

Take `Clc1ccc(Nc2ncnc3c2nnn3Cc2ccccc2)cc1`: the Potency result is “inactive”.

In the case of `COCCn1c(C)cc(C2=NNC(=Nc3ccc(F)cc3)SC2)c1C`, the Potency entry was “inactive”.

Take `COc1ccc(-c2[nH]ncc2CN(C)Cc2cccnc2)c(F)c1`: the Potency result is “inactive”.

`O=C(NC(Nc1nc2ccc([N+](=O)[O-])cc2s1)(C(F)(F)F)C(F)(F)F)c1ccccc1`: the Potency is 0.517 µM (active).

With `CCCCCOc1ccc(CSC2=NCCN2)cc1[N+](=O)[O-]`, the Potency result is “inactive”.

As to `Cc1cc(C)nc(-n2nc(C)cc2NC(=O)c2ccc(Br)o2)n1`, the Potency result is “inactive”.

In the case of `COC1=CC(=O)OC(C)(c2ccccc2)C1` (stereo not given), the Potency result is “inactive”.

Regarding `Cc1ccnc(NC(=O)c2ccoc2C)c1`, the Potency entry is “inactive”.

Turning to `CCC(=O)N(Cc1cc2cc(OC)ccc2[nH]c1=O)c1ccccc1C`, the Potency result was “inactive”.

For `Cc1cccc(OCC(=O)Nc2ccc(C(=O)O)cc2NC(=O)COc2cccc(C)c2)c1`, the Potency result was “inactive”.

Turning to `CC(=O)Nc1ccc(S(=O)(=O)NCC(=O)OCC(=O)c2ccc[nH]2)cc1`, the Potency entry was “inactive”.

`CC12CCC(=O)N1C(C(=O)NCCN1C(=O)S/C(=C\c3ccccc3F)C1=O)CS2` (stereo not given): the Potency result was “inactive”.

`CC1CCCCC1NC(=O)Cn1c(=O)cnc2ccccc21` (stereo not given): the Potency entry was “inactive”.

Consider `CN1CCN(c2ccc(NC(=O)c3cc(Cl)c4c(c3)OCCO4)cc2)CC1`, for which the Potency entry is “inactive”.

For the molecule `COc1ccc(CNC(=O)C2CCN(C(=O)c3ccco3)CC2)cc1`, the Potency entry is “inactive”.

For `CC[C@@H]1Cc2cc(O)ccc2C2=C1c1ccc(O)cc1C[C@H]2CC`, the Potency is 35.5 µM (active).

Turning to `COc1ccccc1C(=O)Nc1ccc(C)c(S(=O)(=O)N2CCCCC2)c1`, the Potency was 8.91 µM (active).

Regarding `O=C1CN(C(=O)COc2c(Cl)cccc2Cl)c2ccccc2N1`, the Potency result was “inactive”.

In the case of `COc1cccc2sc(N(CCCN(C)C)C(=O)C(c3ccccc3)c3ccccc3)nc12`, the Potency was 10 µM (active).

With `CCOc1ccc(CCNC(=O)c2ccc3c(c2)sc2nc(-c4ccc(F)cc4)cn23)cc1OCC`, the Potency is 2.51 µM (active).

Turning to `CCN(CC)CCCC(C)Nc1ccnc2cc(Cl)ccc12` (stereo not given), the Potency is 5.62 µM (active).

Turning to `CN(C)CCn1c2c(c(SCC(=O)Nc3ccccc3C(F)(F)F)nc1=O)CCCC2`, the Potency result was “inactive”.

Turning to `O=C(CCl)NNc1cccc(Cl)n1`, the Potency result is “inactive”.

On to `CC(=O)Nc1ccc(S(=O)(=O)NNC(=O)CCc2ccccc2)cc1`, for which the Potency entry is “inactive”.

`CC(CC(=O)Nc1ccc(F)cc1F)S(=O)(=O)c1ccc2c(c1)NC(=O)CO2` (stereo not given): the Potency entry was “inactive”.

As to `COc1ccccc1N(CC(=O)Nc1c(C)n(C)n(-c2ccccc2)c1=O)S(=O)(=O)c1ccccc1`, the Potency entry is “inactive”.

On to `COc1ccc(OC)c(NC(=O)C2CCCN2S(=O)(=O)c2cccc3nsnc23)c1` (stereo not given), for which the Potency entry is “inactive”.

Take `COc1ccccc1N(CC(=O)Nc1ccccc1C(=O)N1CCCC1)S(C)(=O)=O`: the Potency entry was “inactive”.

For `O=C(c1ccc2c(c1)N(Cc1ccccc1)C(=O)c1ccccc1S2(=O)=O)N1CCCC1`, the Potency entry was “inactive”.

With `Cc1ccc(-c2nn(-c3ccccc3)cc2/C=N/NC(=O)c2ccc3c(c2)OCO3)cc1`, the Potency result is “inactive”.

Consider `COc1cc(/C=C2\C(=N)N3N=C(CC(=O)N4CCOCC4)SC3=NC2=O)cc(OC)c1OC`, for which the Potency result was “inactive”.

On to `Cc1c(NC(=O)Nc2cccc([N+](=O)[O-])c2)c(=O)n(-c2ccccc2)n1C`, for which the Potency result was “inactive”.

In the case of `O=C(OCCOCn1cc(Br)c(=O)[nH]c1=O)c1ccccc1`, the Potency result is “inactive”.

Regarding `Fc1ccc2[nH]c3c(N4CCN(Cc5ccc6c(c5)OCO6)CC4)ncnc3c2c1`, the Potency was 8.91 µM (active).

Regarding `Cc1cc(O)ccc1-c1cnc2ccccc2n1`, the Potency result is “inactive”.

Take `O=C(CN(Cc1ccccc1)C(=O)CCC(=O)Nc1ccccn1)NCCc1ccccc1`: the Potency entry was “inactive”.

For the molecule `COc1ccc(C2=NC3(CCCCC3)N(CC(=O)Nc3ccc(C(C)C)cc3)C2=O)cc1`, the Potency was 11.2 µM (active).

On to `S=c1[nH]nc(-c2ccco2)n1/N=C/c1ccccc1`, for which the Potency entry is “inactive”.

Turning to `CCOC(=O)N1CCC(N2Cc3cccc(C(=O)Nc4ccc(S(=O)(=O)N(CC)CC)cc4)c3C2=O)CC1`, the Potency result is “inactive”.

In the case of `COC(=O)N(C)C1=C(C(=O)N2CCOCC2)CCCC1`, the Potency entry is “inactive”.

As to `Cc1cc(C)cc(NC(=O)CCN2C(=O)c3ccccc3C2=O)c1`, the Potency entry is “inactive”.

For `CC(C)(C)C(=O)Nc1cccc(-c2ccc[nH]2)n1`, the Potency result is “inactive”.

In the case of `Cc1c(CN2CCC(CO)(CCOc3ccccc3)CC2)[nH]c2ccc(Cl)cc12`, the Potency was 2.82 µM (active).

`O=C(NNc1ccccc1Cl)C(O)(c1cccc(C(F)(F)F)c1)c1cccc(C(F)(F)F)c1`: the Potency is 18.4 µM (active).

As for `CN(Cc1ccccc1)Cc1ccccc1F`, the Potency result is “inactive”.

With `O=C1NCC(c2ccccc2)(c2ccccc2)C(=O)N1`, the Potency result is “inactive”.

On to `COc1ccc(-c2nc3cc([N+](=O)[O-])ccc3o2)cc1OC`, for which the Potency result was “inactive”.

Take `COc1cccc(C(=O)NNC(=O)c2cccc(F)c2)c1`: the Potency entry was “inactive”.
